The structures appear in SMILES notation. About 79,000 compounds went through this panel and 15% of them were active in at least one assay; those are over-represented in the sample as a whole. Unmarked numbers belong to inactive results. The source made the active and inactive calls. Cut-off read from the data, not from the text of the source: active = growth inhibition above about 70%; inactive = the rest.

The assay is described as follows: NCI Yeast Anticancer Drug Screen. Data for the rad18 strain (AID 177). The conditions noted are these: S. cerevisiae rad18 mutant growth inhibition, active compounds read high. The procedure: Growth inhibition of yeast strains with defined genetic alterations is measured as a screen for potential anti-cancer activity. Selected strains with alterations in DNA damage repair or cell cycle control were exposed to compounds and growth inhibition was measured relative to vehicle treated controls. The strain used in this assay is rad18

For `O=C1CC(C(O)(C(F)(F)F)C(F)(F)Cl)CCC1C(O)(C(F)(F)F)C(F)(F)Cl` (stereo not given), the growth inhibition is 42% (at 1.2 µM); 45% (at 3.7 µM); 76% (active) (at 11.0 µM); 94% (active) (at 33.0 µM); 97% (active) (at 100.0 µM).
The like results for `O=[N+]([O-])c1cc(Cl)ccc1S(=O)(=O)c1ccc(Cl)cc1[N+](=O)[O-]` were, in that order, 8%, 9%, 63%, 91% (active) and 87% (active).
The like results for `CC(=O)CCC1=C(C)C(=O)C(=O)C(C)=C1O` were, in that order, -4%, -7%, -3%, 14% and 90% (active).
The like results for `CC(C)Cc1ncc(CCCN=C(N)N)[nH]c1=O` were, in that order, -7%, -2%, -5%, -8% and -6%.
For the molecule `O=C1Nc2ccc(Br)cc2C1=Nc1cccnc1`, the growth inhibition runs as follows: (at 1.2 µM) -28%; (at 3.7 µM) -39%; (at 11.0 µM) -32%; (at 33.0 µM) -36%; (at 100.0 µM) -26%.
The like results for `Nc1cc2c(cc1N)-c1ccccc1C2=O` were, in that order, -3%, 1%, 5%, 21% and 93% (active).
As for `O=C(Nc1cccs1)c1ccccc1`, the growth inhibition runs as follows: (at 1.2 µM) -6%; (at 3.7 µM) -2%; (at 11.0 µM) 1%; (at 33.0 µM) 4%; (at 100.0 µM) 94% (active).
Consider `c1ccc2c(c1)N=C1CCCC3CCCC123` (stereo not given), for which the growth inhibition is -2% (at 1.2 µM); -3% (at 3.7 µM); 0% (at 11.0 µM); -6% (at 33.0 µM); 98% (active) (at 100.0 µM).

These data come from PubChem BioAssay (NCI).
